The nature of test [1]: qHTS of pediatric cancer cell lines to identify multiple opportunities for drug repurposing: Primary screen for NB1643 cells (AID 1347099). Note: nearly all actives have a fitted effect of over 50% in size. Note: potency is the fitted concentration of half-maximal effect. In outline: (§1)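 Quantitative HTS format: each compound titrated (MIPE 11 points from 0.78 nM, NPC 8 points from 0.59 nM) onto cells plated 5 hours earlier. After 48 h at 37 degrees C, CellTiter-Glo luminescence was recorded.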
On the technique in general: qHTS replaces the single test concentration by a dilution series.

Test [2] in a line: qHTS of pediatric cancer cell lines to identify multiple opportunities for drug repurposing: Primary screen for LAN-5 cells (AID 1347100). Note: potency is the fitted concentration of half-maximal effect. In short, it runs like this: (§2)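 Cells (500-1,000/well) in growth media were settled 5 h at 37 degrees C, then given compounds for 48 h. Viability was read as CellTiter-Glo luminescence. Primary runs used MIPE at 11 points (0.78 nM-46 µM) and NPC at 8 points (0.59 nM-46 µM); follow-ups used 11 points.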

Test [3] can be described thus: qHTS of pediatric cancer cell lines to identify multiple opportunities for drug repurposing: Primary screen for BT-12 cells (AID 1347101). Note: nearly all actives have a fitted effect of over 25% in size. Note: potency is the fitted concentration of half-maximal effect. In short, it runs like this:
(§3)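 Cells (500-1,000/well) rested 5 h, then received compounds for 48 h; metabolically active cells were measured by CellTiter-Glo luminescence. Final concentrations spanned up to 46 µM (MIPE, 11-point) or 0.59 nM-46 µM (NPC, 8-point) in primary screens, 11-point in follow-ups.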

A short description of test [4]: qHTS of pediatric cancer cell lines to identify multiple opportunities for drug repurposing: Primary screen for Rh18 cells (AID 1347102). Note: nearly all actives have a fitted effect of over 65% in size. Note: potency is the fitted concentration of half-maximal effect. In short, it runs like this:
as §2

Test [5] in a line: qHTS of pediatric cancer cell lines to identify multiple opportunities for drug repurposing: Primary screen for OHS-50 cells (AID 1347103). Note: nearly all actives have a fitted effect of over 40% in size. Note: potency is the fitted concentration of half-maximal effect. In short, it runs like this: as §3
The nature of test [6]: qHTS of pediatric cancer cell lines to identify multiple opportunities for drug repurposing: Primary screen for RD cells (AID 1347104). Note: nearly all actives have a fitted effect of over 55% in size. Note: potency is the fitted concentration of half-maximal effect. In outline:
as §1

Test [7] is described as follows: qHTS of pediatric cancer cell lines to identify multiple opportunities for drug repurposing: Primary screen for MG 63 (6-TG R) cells (AID 1347105). Note: nearly all actives have a fitted effect of over 50% in size. Note: potency is the fitted concentration of half-maximal effect. In outline: as §1
The nature of test [8]: qHTS of pediatric cancer cell lines to identify multiple opportunities for drug repurposing: Primary screen for control Hh wild type fibroblast cells (AID 1347106).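 Note: series mostly up to about 46 µM; a drop in luminescence marks cytotoxicity and a rise apparent proliferation; nearly all actives have a fitted effect of over 55% in size.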 In outline:
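Viability after 48 h compound treatment at 37C, 500-1,000 cells/well, read as ATP luminescence with CellTiter-Glo. Primary screens used 11-point (MIPE, 0.78 nM-46 µM) or 8-point (NPC, 0.59 nM-46 µM) final concentrations; follow-up screens used 11-point dilutions.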

A short description of test [9]: qHTS of pediatric cancer cell lines to identify multiple opportunities for drug repurposing: Primary screen for Rh30 cells (AID 1347107). Note: nearly all actives have a fitted effect of over 75% in size. Note: potency is the fitted concentration of half-maximal effect. In short, it runs like this: as §2
Test [10] is described as follows: qHTS of pediatric cancer cell lines to identify multiple opportunities for drug repurposing: Primary screen for SK-N-SH cells (AID 1347098). Note: nearly all actives have a fitted effect of over 65% in size. Note: potency is the fitted concentration of half-maximal effect. In outline: as §3

Values joined by “and” are separate entries in the source; they are usually repeats but may differ in a detail not shown here. Identical values can stand only once. Inconclusive results are not listed. Active and inactive are the calls of the source. Calls come from the whole dose curve; as a rule, active = well fitted curve in the direction sought with a large enough effect; inconclusive = small, poorly fitted or top-dose-only effect, or another doubt; inactive = no such curve, though single readings can be large; an effect the other way counts as inactive or inconclusive.

Take `CC(=O)c1ccc(S(=O)(=O)NC(=O)NC2CCCCC2)cc1`: the Potency result in test [1], in [2], in test [3], in [4], in test [5] and in test [6] was “inactive” throughout. The Potency entry in [7], in test [8] and in test [9] was “inactive” each time.

As to `CNC(=O)c1ccccc1Sc1ccc2c(C=Cc3ccccn3)n[nH]c2c1`, the Potency is 16.6 µM (active) in test [1]; 0.743 µM (active) in [2]; 19.3 µM (active) in [3]; 14.8 µM (active) in test [4]; 21.7 µM (active) in [5].

Consider `O=c1cc(-c2ccccc2)oc2cc(O)c(O)c(O)c12`, for which the Potency result in test [10], in test [6], in test [7] and in [8] was “inactive” each time.

Turning to `O=c1cc(-c2ccc(O)cc2)oc2cc(O)cc(O)c12`, the Potency was 0.469 µM (active) in test [1]; 3.32 µM (active) in test [2]; 3.43 µM (active) in test [3]; 2.35 µM (active) in test [4]; 2.96 µM (active) in test [6]; 18.7 µM (active) in test [7]. In [8], the Potency entry was “inactive”.

With `COc1cc(N2CCC(N3CCN(C)CC3)CC2)ccc1Nc1ncnc(Nc2ccccc2S(=O)(=O)C(C)C)n1`, the Potency was 27.1 µM (active) in test [10] and 5.26 µM (active) in [9]. For the same compound, the Potency result in test [7] and in test [8] was “inactive” throughout.

Take `CCCNC(=O)NS(=O)(=O)c1ccc(Cl)cc1`: the Potency result in [1], in [2], in [3], in test [4], in test [6] and in [7] was “inactive” each time. Besides, the Potency entry in test [8] and in [9] was “inactive” throughout.

Take `CC[C@]1(O)C[C@@H]2CN(CCc3c([nH]c4ccccc34)[C@@](C(=O)OC)(c3cc4c(cc3OC)N(C)[C@H]3[C@@](O)(C(=O)OC)[C@H](OC(C)=O)[C@]5(CC)C=CCN6CC[C@]43[C@@H]65)C2)C1`: the Potency in test [1] is 1.33 µM (active); in test [2] it was 0.133 µM (active); in test [3] it was 43.7 nM (active) and 347 nM (active); in [5], 30.9 nM (active) and 138 nM (active); in [6], 21.1 nM (active) and 211 nM (active). Besides, in test [9], the Potency result is “inactive”.

On to `COc1cccc(-c2cc(=O)c3ccccc3o2)c1N`, for which the Potency is 20.9 µM (active) in test [1] and 13.2 µM (active) in test [6]. The Potency result in test [2], in test [3], in test [4], in [5], in test [8] and in [9] was “inactive” throughout.

Turning to `CC(C)OC(=O)CCCC=CC[C@@H]1[C@H](C=C[C@@H](O)COc2cccc(C(F)(F)F)c2)[C@H](O)C[C@@H]1O`, the Potency in [1] was 23.5 µM (active); in test [3], 19.3 µM (active); in [5], 24.3 µM (active); in [6], 33.2 µM (active). The Potency result in [2], in test [7] and in test [8] was “inactive” each time.

As to `C[C@@H](O)[C@H]1C(=O)N2C(C(=O)O)=C(S[C@@H]3CN[C@H](C(=O)N(C)C)C3)[C@H](C)[C@H]12`, the Potency result in test [1], in test [2], in [3], in test [4], in [5] and in test [6] was “inactive” throughout. The Potency entry in test [7], in test [8] and in [9] was “inactive” each time.

On to `COCCOc1nc(-c2ccc(Cl)c(Cl)c2)n(-c2ccc(NC(=O)CCl)cc2)n1`, for which the Potency in test [1] is 16.6 µM (active); in test [2] it was 18.7 µM (active); in [3], 5.44 µM (active); in test [5], 6.11 µM (active). The Potency result in test [8] was “inactive”.

In the case of `NC1=N[C@@]2(c3cc(NC(=O)c4ccc(F)cn4)ccc3F)COC[C@@H]2CS1`, the Potency entry in test [1], in test [4], in test [8] and in test [9] was “inactive” in each case. In addition, the Potency in test [2] was 0.132 µM (active); in [3] it was 0.153 µM (active); in [5], 0.137 µM (active); in [7], 23.5 µM (active).

For the compound `O=C(O)c1ccccc1C(=O)Nc1ccc(-c2ccccc2)cc1`, the Potency result in test [1], in [2], in [3], in test [4], in test [6] and in [7] was “inactive” in each case. The Potency entry in test [8] and in test [9] was “inactive” each time.

Consider `CCOC(=O)C1=C(N)Oc2ccc(Br)cc2C1C(C#N)C(=O)OCC` (configuration not stated), for which the Potency in [1] is 10.5 µM (active); in [2], 16.6 µM (active); in test [4], 14.8 µM (active); in test [6] it was 29.6 µM (active). Also, the Potency entry in test [3], in test [5], in test [7], in [8] and in test [9] was “inactive” throughout.

On to `CC1(C)CCC[C@@]2(C)[C@@H]1CC[C@@]1(C)OC(=O)C[C@H]21`, for which the Potency result in test [1], in test [2], in test [3], in test [4], in [6] and in test [7] was “inactive” throughout. The Potency entry in test [8] and in test [9] was “inactive” each time.

`O=C(O)c1c(Cl)c(Cl)c(Cl)c(Cl)c1-c1c2cc(I)c(=O)c(I)c-2oc2c(I)c(O)c(I)cc12`: the Potency in test [10] was 24.1 µM (active); in test [5], 7.69 µM (active).

Regarding `CC1(C)Cc2c(sc(NC(=S)NC(=O)c3ccccc3)c2C(=O)O)CO1`, the Potency in test [1] was 5.26 µM (active); in [6], 33.2 µM (active). Also, the Potency entry in [2], in test [3], in test [4], in test [7], in [8] and in test [9] was “inactive” in each case.

For the compound `CC(C)C(C)C=CC(C)C1CCC2C3=CC=C4CC(O)CCC4(C)C3CCC21C` (configuration not stated), the Potency result in [1], in test [2], in [3], in test [4], in test [5] and in test [6] was “inactive” in each case. Also, the Potency result in [7], in test [8] and in [9] was “inactive” in each case.

As for `O=C1c2ccccc2-[n+]2ccc3c([nH]c4ccccc43)c21`, the Potency is 5.26 µM (active) in test [1]; 1.66 µM (active) in test [2]; 6.85 µM (active) in test [3]; 2.35 µM (active) in test [4]; 2.17 µM (active) in test [5]; 1.87 µM (active) in test [6]. Besides, the Potency in [7] is 2.96 µM (active); in [9], 4.18 µM (active).
